Compounds with a hit are over-represented: about 2.3% of the library has one in this group of screens.
SENP8 block-1 – inhibitors of human SENP8 protease; 1.2% of 330,000 active; inhibition, % at 10 µM; purified SENP8, Z-RLRGG-aminoluciferin cleavage, luminescence; Q96LD8; in the data active = inhibition above about 50%
Target sequence (Q96LD8 whole entry, looked up): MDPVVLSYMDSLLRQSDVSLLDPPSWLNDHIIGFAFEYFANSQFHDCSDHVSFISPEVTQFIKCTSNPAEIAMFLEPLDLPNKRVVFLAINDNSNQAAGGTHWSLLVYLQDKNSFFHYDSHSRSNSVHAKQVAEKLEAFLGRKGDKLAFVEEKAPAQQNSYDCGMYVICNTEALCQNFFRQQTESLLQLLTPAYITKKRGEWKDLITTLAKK
SENP7 block – SENP7 protease inhibition; Q9BQF6; recombinant SENP7, Z-RLRGG-aminoluciferin luminescence, 40 min; inhibition, % at 5 µM; 1.5% of 330,000 active;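 active = inhibition above about 50% at the single test dose, limit read from the data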
LGR2 antag – blocks bursicon-induced cAMP signaling via Drosophila LGR2; inhibition, % at 9.99 µM; AID 720647; 0.35% of 380,000 active; HEK293 LGR2, CRE-luciferase, bursicon-stimulated, 4 h;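 active = drop in luminescence signal, shown as inhibition above about 50% in the replicate tests, limit read from the data, passing the limit was not always enough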;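 note: agonist challenge used bursicon conditioned medium at about half maximal strength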
SENP6 inh – inhibitors of human SENP6 protease; Recombinant SENP6 catalytic domain, aminoluciferin luminescence; inhibition, % at 10 µM; 1.8% of 330,000 active; AID 2599;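 active = inhibition above about 50% at the single tested dose, limit read from the data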
SENP8 block-2 – SENP8 (human) protease inhibition; Q96LD8; recombinant SENP8, Nedd8 substrate fluorescence; inhibition, % at 20 µM; 0.64% of 360,000 active; in the data active = inhibition mostly above about 40%, no sharp cut-off; inactive = mostly below about 27%
HSP90 inh – inhibitors of HSP90 luciferase refolding in rabbit reticulocyte lysate | luciferase refolding luminescence, 3 h | 0.91% of 290,000 active | inhibition, % at 5.6 µM | AID 1789;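 active = inhibition above the screen-wide mean plus 3 SD, computed separately per campaign, cut at about 16% in these data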;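 note: inhibitors lower the luminescence because luciferase stays unfolded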
SENP8 conf-1 – confirmation of human SENP8 protease inhibitors; shares compounds with SENP7 block; AID 488912; inhibition, % at 12.5 µM; Recombinant SENP8, Z-RLRGG-aminoluciferin luminescence, 60 min; 40% of 6,200 active;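 active = mean inhibition across replicates above about 50%, limit read from the data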
SENP6 conf – human SENP6 inhibition, confirmed; shares compounds with SENP7 block; recombinant SENP6, Z-RLRGG-aminoluciferin luminescence; inhibition, % at 12.5 µM; 58% of 6,200 active
SENP7 confirm – human SENP7 inhibition, confirmed; recombinant SENP7, Z-RLRGG-aminoluciferin luminescence, 40 min; 69% of 6,200 active; shares compounds with SENP7 block; inhibition, % at 12.5 µM; AID 488917
Casp3 select – caspase-3 inhibition (SENP selectivity assay) | shares compounds with SENP7 block | purified caspase-3, Z-DEVD-aminoluciferin luminescence, 60 min | inhibition, % at 12.5 µM | 60% of 6,200 active | AID 488918;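 active = mean inhibition above about 50%, limit read from the data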
Target sequence (P42574 28-227 limits assumed): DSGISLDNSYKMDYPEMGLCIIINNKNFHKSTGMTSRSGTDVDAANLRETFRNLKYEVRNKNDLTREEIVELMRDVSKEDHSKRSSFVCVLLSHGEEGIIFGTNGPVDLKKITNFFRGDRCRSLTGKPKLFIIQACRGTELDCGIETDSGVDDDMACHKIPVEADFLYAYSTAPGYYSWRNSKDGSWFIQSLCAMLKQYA
SENP luc ctr – counter-screen for SENP inhibitors: luminescence interference; inhibition, % at 12.5 µM; AID 488919; Pre-incubated SENP8/Z-RLRGG-aminoluciferin, luciferase luminescence interference; 39% of 6,200 active; shares compounds with SENP7 block;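 active = mean inhibition above about 50% when retested at one dose, limit read from the data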
SENP8 conf-2 – confirmation of human SENP8 protease inhibitors; AID 624319; purified SENP8, Nedd8-AMC/pro-Nedd8 cleavage fluorescence, 30 min; 15% of 1,400 active; shares compounds with SENP8 block-2; inhibition, % at 25 µM; in the data active = inhibition mostly above about 39%, no sharp cut-off; inactive = mostly below about 34%
A number is an active result; – = inactive; · = not tested or not shown.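 Rule for the calls, unless noted: active = mean inhibition above about 50% in the one-dose retest (limit read from the data); inactive = the rest.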

SMILES	SENP8 block-1	SENP7 block	LGR2 antag	SENP6 inh	SENP8 block-2	HSP90 inh	SENP8 conf-2	others
O=C1NC(=O)C(Nc2ccccc2)C(=O)N1	·	·	–	·	64	·	46
O=C1NC(=O)C(Cc2ccccc2)(Cc2ccccc2)C(=O)N1	·	·	–	·	–	·	·
C/C=C1/CN2[C@@H]3C4CO[C@@H]3c3c([nH]c5cc(OC)ccc35)[C@@H]2CC14 (stereo partly drawn)	–	–	–	–	40	·	–
CCCCCSc1cc(OC)c(CCN(C)C)cc1OC	–	–	·	53.0	–	–	·	SENP8 conf-1=–;SENP6 conf=–;SENP7 confirm=–;Casp3 select=–;SENP luc ctr=–
Oc1cc(O)cc(/C=C/c2ccc(O)cc2O)c1	–	–	·	70	–	·	·	SENP8 conf-1=62;SENP6 conf=62;SENP7 confirm=87;Casp3 select=59;SENP luc ctr=77
CCCCCSc1cc(O)c(C(CNC)C(C)C)cc1OC (stereo not drawn)	–	–	–	–	–	–	·
CN1CCN(c2ccc(N)c(N3CCN(C)CC3)c2)CC1	–	–	·	–	51	–	–
O=c1[nH]c(=S)[nH]c(O)c1N=Nc1cc2c(cc1[N+](=O)[O-])OCO2	–	–	–	–	42	–	–
O=C(NC1(C(F)(F)F)Oc2ccc(Cl)cc2O1)N1CCC2(CC1)OCCO2 (stereo not drawn)	–	–	·	–	40	–	–
Cc1cc(C(=O)CS(=O)(=O)c2ccccc2)cc(C)c1OC(=O)N(C)C	–	–	–	54	–	–	·	SENP8 conf-1=–;SENP6 conf=–;SENP7 confirm=78;Casp3 select=79;SENP luc ctr=–
O=c1[nH]c(=S)[nH]c(O)c1N=Nc1ccc2c(c1)OCCO2	87	92	–	92	42	–	–	SENP8 conf-1=–;SENP6 conf=–;SENP7 confirm=55;Casp3 select=64;SENP luc ctr=–
CCCNC(=O)[C@@H]1[C@@H](CO)[C@@H]2Cn3c(cccc3=O)[C@@H]2N1CC	·	·	–	·	·	·	·
CCCNC(=O)[C@H]1[C@H](CO)[C@H]2Cn3c(cccc3=O)[C@H]2N1CC	·	·	–	·	·	·	·
CCN1CCN(S(=O)(=O)c2ccc(Cl)nc2)CC1	–	–	·	–	44	–	–
CC(=O)c1ccc2c(c1)OCO2	–	–	·	–	44	–	–
N#Cc1cccc(-c2ccc([C@H]3[C@@H](CO)N4CCCCN(C(=O)Cc5ccncc5)C[C@@H]34)cc2)c1	·	·	–	·	·	·	·
O=[N+]([O-])c1ccc(NCc2ccccc2)c2nonc12	–	–	–	–	·	–	·
Cc1ccc(OC(=O)N(C)C[C@H]2OCc3ccccc3-c3c(n(C)c4ccccc34)C(=O)N([C@@H](C)CO)C[C@H]2C)cc1	·	·	–	·	·	·	·
O=[N+]([O-])c1ccc(NCc2ccc(Cl)cc2)c2ccncc12	–	–	–	–	43	–	–
COC(=O)[C@H]1[C@H](CO)[C@H]2Cn3c(ccc(-c4cccnc4)c3=O)[C@@H]1N2S(=O)(=O)c1ccccc1F	·	·	–	·	·	·	·
CNC(=O)Oc1ccc(-c2cn3cc(Cl)ccc3n2)cc1	64	67	–	78	–	–	·	SENP8 conf-1=–;SENP6 conf=–;SENP7 confirm=75;Casp3 select=72;SENP luc ctr=–
CN1[C@@H]2c3cccc(=O)n3C[C@H]1[C@H](CO)[C@H]2C(=O)NCC1CC1	·	·	–	·	·	·	·
CCN1CCN(C(=O)COc2ccc(S(=O)(=O)N3CCOCC3)cc2Cl)CC1	–	–	–	–	–	–	·
COC(=O)[C@@H]1[C@@H](CO)[C@@H]2Cn3c(ccc(-c4cccc(F)c4)c3=O)[C@H]1N2Cc1ccccc1	·	·	–	·	·	·	·
CC(C)(C)c1cc(O)ccc1O	·	·	–	·	·	·	·
CCCNC(=O)N1[C@@H]2Cn3c(ccc(-c4cccc(C(=O)N(C)C)c4)c3=O)[C@H]1[C@@H](C(=O)O)[C@@H]2CO	·	·	–	·	·	·	·

Bioassay records from PubChem BioAssay.
